Here are results for 3 molecules from publication PMC11062922 (Nature Chemical Biology, 2023).

Holding throughout (set-up): species or system human, MV4-11 + K-562 + COLO205 + SK-N-BE2 + OVCAR-8
One assay has as its system CIT. The note with it: read-out: apparent Kd, n = 1.
For a further assay, the system named is CSNK1A1. The note with it: read-out: apparent Kd, n = 1.
In the next assay the test system is CSNK1D. The note with it: read-out: apparent Kd, n = 1.
Another assay concerns CSNK1E. The note with it: read-out: apparent Kd, n = 1.
The next assay relates to DDR1. Conditions: read-out: apparent Kd; compound concentrations: 100 nM and 1000 nM (sheet 'Samples'), CATDS: 5.04347105241187E-2; n = 1.
Another assay has as its system DDR2. The note with it: read-out: apparent Kd, n = 1.
Another assay deals with ERCC2. The note with it: read-out: apparent Kd; compound concentrations: 100 nM and 1000 nM (sheet 'Samples'), CATDS: 0.16888440143106601; n = 1.
The test system of a further assay is MAPK10. Conditions: read-out: apparent Kd, n = 1.
The next assay concerns MAPK14. Conditions: read-out: apparent Kd, n = 1.
A further assay has as its system MAPK9. Conditions: read-out: apparent Kd, n = 1.
A further assay deals with MAPKAPK2. The note with it: read-out: apparent Kd, n = 1.
In a further assay the test system is NLK. The note with it: read-out: apparent Kd, n = 1.
In another assay the test system is RIPK2. Conditions: read-out: apparent Kd, n = 1.
The next assay deals with TNK1. The note with it: read-out: apparent Kd, compound concentrations: 100 nM and 1000 nM (sheet 'Samples'), n = 1.
In another assay the test system is TNK2. The note with it: read-out: apparent Kd; compound concentrations: 100 nM and 1000 nM (sheet 'Samples'), CATDS: 0.19568733735508301; n = 1.
A further assay relates to CLK1. Conditions: read-out: apparent Kd; compound concentrations: 100 nM and 1000 nM (sheet 'Samples'), CATDS: 4.8485832065687497E-2; n = 1.
In the next assay the test system is CLK4. The note with it: read-out: apparent Kd; compound concentrations: 100 nM and 1000 nM (sheet 'Samples'), CATDS: 5.2281896734728002E-2; n = 1.
The test system of another assay is EIF2AK1. The note with it: read-out: apparent Kd; compound concentrations: 100 nM and 1000 nM (sheet 'Samples'), CATDS: 4.8293070245640599E-2; n = 1.
The subject of the next assay is FER. Conditions: read-out: apparent Kd; compound concentrations: 100 nM and 1000 nM (sheet 'Samples'), CATDS: 4.7949039435888803E-2; n = 1.
The test system of the next assay is GAK. Conditions: read-out: apparent Kd, n = 1.
Another assay deals with IGF1R. The note with it: read-out: apparent Kd; compound concentrations: 100 nM and 1000 nM (sheet 'Samples'), CATDS: 5.4863623433827502E-2; n = 1.
The next assay has as its system INSR. The note with it: read-out: apparent Kd; compound concentrations: 100 nM and 1000 nM (sheet 'Samples'), CATDS: 6.5997959622395005E-2; n = 1.
The test system of a further assay is MAPK8. The note with it: read-out: apparent Kd; compound concentrations: 100 nM and 1000 nM (sheet 'Samples'), CATDS: 0.131985587437009; n = 1.
Another assay deals with PTK2B. Conditions: read-out: apparent Kd; compound concentrations: 100 nM and 1000 nM (sheet 'Samples'), CATDS: 8.3393690442652907E-2; n = 1.
The subject of another assay is TTK. Conditions: read-out: apparent Kd; compound concentrations: 100 nM and 1000 nM (sheet 'Samples'), CATDS: 6.1430797612991001E-2; n = 1.
The next assay relates to COX5A. Conditions: read-out: apparent Kd; compound concentrations:100 nM and 1000 nM (sheet 'Samples'); n = 1.
A further assay concerns MAP2K2. Conditions: read-out: apparent Kd; compound concentrations:100 nM and 1000 nM (sheet 'Samples'); n = 1.
The next assay concerns MAPK11. Conditions: read-out: apparent Kd; compound concentrations:100 nM and 1000 nM (sheet 'Samples'); n = 1.
Another assay relates to NNT. Conditions: read-out: apparent Kd; compound concentrations:100 nM and 1000 nM (sheet 'Samples'); n = 1.
The subject of the next assay is PIP4K2C. Conditions: read-out: apparent Kd; compound concentrations:100 nM and 1000 nM (sheet 'Samples'); n = 1.
The next assay concerns PKN3. Conditions: read-out: apparent Kd; compound concentrations:100 nM and 1000 nM (sheet 'Samples'); n = 1.
The next assay relates to PRKD2. Conditions: read-out: apparent Kd; compound concentrations:100 nM and 1000 nM (sheet 'Samples'); n = 1.
For another assay, the system named is PSMC3. The note with it: read-out: apparent Kd; compound concentrations:100 nM and 1000 nM (sheet 'Samples'); n = 1.
A further assay has as its system TGFBR1. Conditions: read-out: apparent Kd; compound concentrations:100 nM and 1000 nM (sheet 'Samples'); n = 1.
[1] abbreviates: compound concentrations:100 nM and 1000 nM (sheet 'Samples').

Like-named read-outs stand apart in the source and are kept apart here.

Turning to `Nc1nccc(-c2c(-c3ccc(F)cc3)ncn2C2CCN(Cc3ccccc3)CC2)n1` [SB-219980], the potency estimated from few doses in the assay on CIT (compound concentrations: 100 nM and 1000 nM (sheet 'Samples'), CATDS: 7.5521196037373797E-2) is 142 nM; in the assay on CSNK1A1 (compound concentrations: 100 nM and 1000 nM (sheet 'Samples'), CATDS: 4.0949734681157798E-2), 1790 nM; in the assay on CSNK1D (compound concentrations: 100 nM and 1000 nM (sheet 'Samples'), CATDS: 7.5353596099526104E-2), 143 nM; with CSNK1E (compound concentrations: 100 nM and 1000 nM (sheet 'Samples'), CATDS: 5.67501120580748E-2), 362 nM; with DDR1, 584 nM; in the assay on DDR2 (compound concentrations: 100 nM and 1000 nM (sheet 'Samples'), CATDS: 3.97356163806874E-2), 2230 nM. In addition, the potency estimated from few doses was 26.1 nM in the assay on ERCC2; 1230 nM with MAPK10 (compound concentrations: 100 nM and 1000 nM (sheet 'Samples'), CATDS: 4.34774071226985E-2); 53.6 nM in the assay on MAPK14 (compound concentrations: 100 nM and 1000 nM (sheet 'Samples'), CATDS: 0.113663446643848); 814 nM in the assay with MAPK9 (compound concentrations: 100 nM and 1000 nM (sheet 'Samples'), CATDS: 4.6959741652320801E-2); 99.3 nM in the assay with MAPKAPK2 (compound concentrations: 100 nM and 1000 nM (sheet 'Samples'), CATDS: 8.6501611072326803E-2); 770 nM in the assay on NLK (compound concentrations: 100 nM and 1000 nM (sheet 'Samples'), CATDS: 4.75025353654299E-2). The potency estimated from few doses with RIPK2 (compound concentrations: 100 nM and 1000 nM (sheet 'Samples'), CATDS: 0.10770613005205) was 60 nM; with TNK1 (CATDS: 0.18410889385923901), 22.7 nM; in the assay with TNK2, 20.7 nM.

Take `CCCN1CCC(c2ccc(Nc3nc(Nc4cc(F)ccc4C(N)=O)c4cc[nH]c4n3)c(OC)c2)CC1` [GSK1326255A]: the potency estimated from few doses with CLK1 was 1210 nM; with CLK4 it was 912 nM; with CSNK1D (compound concentrations: 100 nM and 1000 nM (sheet 'Samples'), CATDS: 4.52776824202724E-2), 1610 nM; in the assay with CSNK1E (compound concentrations: 100 nM and 1000 nM (sheet 'Samples'), CATDS: 4.2697744465197598E-2) it was 2150 nM; with EIF2AK1, 1230 nM; in the assay with FER, 1260 nM. The potency estimated from few doses is 82.5 nM with GAK (compound concentrations: 100 nM and 1000 nM (sheet 'Samples'), CATDS: 0.152402490696291); 775 nM in the assay on IGF1R; 449 nM with INSR; 70.3 nM in the assay on MAPK10 (compound concentrations: 100 nM and 1000 nM (sheet 'Samples'), CATDS: 0.16896566157677501); 104 nM with MAPK8; 137 nM in the assay on MAPK9 (compound concentrations: 100 nM and 1000 nM (sheet 'Samples'), CATDS: 0.113022620554471). Also, the potency estimated from few doses in the assay on PTK2B is 253 nM; in the assay on TNK1 (CATDS: 0.131122015547642), 106 nM; in the assay with TTK, 548 nM.

On to `CN1CCC(n2cnc(-c3ccc(F)cc3)c2-c2ccnc(N)n2)CC1` [SB-220455], for which the potency estimated from few doses is 230 nM in the assay with CIT (setting [1]); 656 nM in the assay with COX5A; 24.7 nM with CSNK1A1 (setting [1]); 2.26 nM with CSNK1D (setting [1]); 5.87 nM in the assay on CSNK1E (setting [1]); 578 nM in the assay on DDR2 (setting [1]). For the same molecule, the potency estimated from few doses was 1350 nM in the assay on GAK (setting [1]); 185 nM in the assay with MAP2K2; 784 nM in the assay on MAPK10 (setting [1]); 1130 nM with MAPK11; 22 nM with MAPK14 (setting [1]); 450 nM in the assay with MAPK9 (setting [1]). Also, the potency estimated from few doses is 3.88 nM with MAPKAPK2 (setting [1]); 81.5 nM in the assay with NLK (setting [1]); 1290 nM with NNT; 2310 nM in the assay on PIP4K2C; 1520 nM with PKN3; 1580 nM in the assay on PRKD2. In addition, the potency estimated from few doses in the assay with PSMC3 is 1920 nM; with RIPK2 (setting [1]) it was 246 nM; with TGFBR1 it was 2020 nM.
